# Laboratory results as given in ChEMBL document CHEMBL1157539, “Thousands of chemical starting points for antimalarial lead identification” (Nature, 2010).
# System: Plasmodium falciparum
# Test: GSK_TCMDC: Inhibition of Plasmodium falciparum Dd2 in whole red blood cells, using parasite LDH activity as an index of growth. Test compounds present at 2uM
# Type: functional
row,SMILES,Inhibition
1,N#Cc1ccc(CN2CCCN(Cc3cccc(NC(=O)c4ccc(Cl)c(Cl)c4)c3)CC2)cc1.O=C(O)C(F)(F)F,10%
2,Cl.NOCCCCOc1ccc(Br)cc1,0%
3,COc1cc(C2C(Oc3ccccc3)C(=O)N2Cc2ccc(F)cc2)cc(OC)c1OC (configuration not stated),97%
4,N#Cc1cccc(NC(=O)Nc2cccc(-c3cccc(-c4nc5ccccc5[nH]4)c3)c2)c1,96%
5,CCOc1ccc(Nc2nc(N)c3ccccc3n2)cc1.Cl,6%
6,O=C(NCc1ccc(Cl)c(Cl)c1)c1ccc(C2CCCN(Cc3ccc4[nH]cnc4c3)C2)cc1 (configuration not stated),83%
7,CCCCCCc1cc(OC)c(OC)cc1C(C)Nc1ccnc2cc(Cl)ccc12 (configuration not stated),79%
8,COc1ccccc1CN1CCC(NC(=O)c2ccc(-c3cccc(Cl)c3)s2)CC1.O=C(O)C(F)(F)F,9%
9,CN1CCCN(Cc2cccc(-c3cccc(NC(=O)c4cccc(C#N)c4)c3)c2)CC1.O=C(O)C(F)(F)F,33%
10,CC(C)Oc1ccc(C=CC(=O)Nc2noc3ccccc23)cc1,95%
11,CN(C)CCOc1ccc(N2CCN(CCCCNC(=O)c3ccc(/C=C/c4cc(Cl)cc(Cl)c4)cc3)CC2)cc1,84%
12,CCOc1c(CNCCCNc2nc3ccccc3[nH]2)cc(I)cc1OC.Cl,4%
13,COc1cccc2c(N/N=C/c3ccc([N+](=O)[O-])cc3)ccnc12,16%
14,CN(c1ccccc1)c1ccnc(NC(=N)Nc2ccc(Cl)cc2)n1,6%
15,O=C(CCN(Cc1ccco1)c1nc(-c2ccc(F)cc2)nc2ccccc12)NC1CC1,54%
16,O=C(Nc1cccc(C(F)(F)F)c1)c1cccc(S(=O)(=O)NC2CCCN(CC3CCCCC3)C2)c1.O=C(O)C(F)(F)F (configuration not stated),15%
17,N#Cc1cccc(C(=O)Nc2ccc(-c3ccc(CN4CCCC4)cc3)cc2)c1.O=C(O)C(F)(F)F,32%
